AC50 and outcome data for 29 compounds are collected here from PubChem BioAssay (EPA / NIEHS).

The structures appear in SMILES notation. Several values for one entry are separate records, joined by “and”; a condition that tells them apart may be missing. Equal values may be shown once. Inconclusive results are not listed. Where a structure was tested more than once in an assay, its records may differ in their call. Activity calls are given as the source filed them. Rule for the calls: active = hit-call score of the fitted dose curve at least 0.9, where 1 is the maximum; inconclusive = response in the unintended direction; inactive = score below 0.9.

This assay in a line: TOX21_p53_BLA_p4_viability: Viability Assessment in the Tox21 HCT-116 p53 Agonism Beta-lactamase Assay, Phase 4 (AID 2283597).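 Note: hits lower the luminescence signal meaning cytotoxicity.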 A digest of the protocol:
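Cytotoxicity was inferred from loss of CellTiter-Glo luminescence. HCT116 cells had been dosed with compounds after 5 h plating, incubated 16 h at 37C and 5% CO2, and exposed to the CCF4-AM substrate for 2 h.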
In general, AC50 refers to the midpoint of the concentration-response curve, whichever way the signal moves. `O=c1n(CC2CO2)c(=O)n(CC2CO2)c(=O)n1CC1CO1` (stereo not drawn): the AC50 was 51.2 µM (active) and the result was inactive.

On to `O=C1CCC(N2C(=O)c3ccccc3C2=O)C(=O)N1` (stereo not drawn), for which the compound was classed as inactive.

`Cc1ccc(S(=O)(=O)O)cc1C`: the compound was classed as inactive.

`C1N2CN3CN1CN(C2)C3`: the call was inactive.

As for `COC(=O)c1c(Cl)c(Cl)c(C(=O)OC)c(Cl)c1Cl`, the outcome was inactive.

For `CN(C)c1ccc(N=NS(=O)(=O)O)cc1`, the compound was classed as inactive.

In the case of `CC(C)CC(C)(O)C#CC(C)(O)CC(C)C` (stereo not drawn), the outcome was inactive.

Regarding `O=C1OC(=O)C2C3C=CC(C3)C12` (stereo not drawn), the outcome was inactive.

As to `COC(=O)c1ccccc1O`, the call was inactive.

Turning to `O=C(CCCCCCCCc1cccnc1)N1CCC(C=C(c2ccccc2)c2ccccc2)CC1`, the result was inactive.

Turning to `C[C@](N)(Cc1ccc(O)c(O)c1)C(=O)O`, the outcome was inactive.

As to `Cn1cnc([N+](=O)[O-])c1Sc1ncnc2nc[nH]c12`, the AC50 was 1.62 µM (active) and the outcome was inactive.

Regarding `O=C1CCCCCN1`, the call was inactive.

Regarding `Oc1ccc2c(c1)-c1ccccc1C2`, the outcome was inactive.

As for `CC(C)=CCC/C(C)=C\CO`, the call was inactive.

`CCC(C)(C)C(=O)O[C@H]1C[C@@H](C)C=C2C=C[C@H](C)[C@H](CC[C@@H]3C[C@@H](O)CC(=O)O3)[C@H]21`: the AC50 was 46.1 µM (active).

For `Nc1cccc(N)c1`, the compound was called inactive.

`Nc1nc2ncc(CNc3ccc(C(=O)N[C@@H](CCC(=O)O)C(=O)O)cc3)nc2c(=O)[nH]1`: the compound was called inactive.

Regarding `Cn1c(=O)c2c(ncn2C)n(C)c1=O`, the compound was called inactive.

In the case of `O=C(OC[C@H]1O[C@@H](OC(=O)c2cc(O)c(O)c(OC(=O)c3cc(O)c(O)c(O)c3)c2)[C@H](OC(=O)c2cc(O)c(O)c(OC(=O)c3cc(O)c(O)c(O)c3)c2)[C@@H](OC(=O)c2cc(O)c(O)c(OC(=O)c3cc(O)c(O)c(O)c3)c2)[C@@H]1OC(=O)c1cc(O)c(O)c(OC(=O)c2cc(O)c(O)c(O)c2)c1)c1cc(O)c(O)c(OC(=O)c2cc(O)c(O)c(O)c2)c1`, the AC50 was 14.1 µM (active) and 3.93 µM (active).

Regarding `Cc1[nH]cnc1C[C@H]1CCc2c(C)c3ccccc3n2C1=O`, the AC50 was 41 µM (active) and the call was inactive.

For the compound `CCCCCCc1ccc(O)cc1O`, the AC50 was 69.2 µM (active) and 73 µM (active); the outcome was inactive.

`CC(=O)OC[C@H]1O[C@@](COC(C)=O)(O[C@H]2O[C@H](COC(C)=O)[C@@H](OC(C)=O)[C@H](OC(C)=O)[C@H]2OC(C)=O)[C@@H](OC(C)=O)[C@@H]1OC(C)=O`: the compound was called inactive.

Turning to `O=P(OC(CCl)CCl)(OC(CCl)CCl)OC(CCl)CCl`, the AC50 was 53.8 µM (active).

As for `COc1ccc(-n2nc(C(F)F)cc2-c2ccc(S(C)=O)cc2)cc1` (stereo not drawn), the compound was called inactive.

As for `O=C(O)c1cc(N=Nc2ccc(S(=O)(=O)Nc3ccccn3)cc2)ccc1O`, the compound was called inactive.

On to `CC(C)c1cccc(C(C)C)c1N1C(=O)c2ccc(O)cc2C1=O`, for which the AC50 was 68.4 µM (active).

Take `CC(=O)OCCC(C)C`: the outcome was inactive.

Regarding `O=C(O)c1cccc(N(Cc2cccnc2)c2ccc(OC(F)F)c(OC(F)F)c2)c1`, the result was inactive.
